From the supplement of paper PMC10338343
± gives the standard deviation.

These sequences were tested on MILI (PIWIL2) piRISC loaded with piRNA #1 (26 nt) (assay: pre-steady-state target cleavage rate (min^-1); guide: piRNA #1 5'p-UGAGGUAGUAGGUUGUAUAGUAUCCA; MIWI and MILI are mouse PIWI proteins and EfPiwi is from a freshwater sponge; tags in brackets are library labels; higher = faster piRNA-guided slicing of the target). Settings: auxiliary factor: 500 nM mouse GTSF1.
In short: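 With or without 500 nM GTSF1 partner protein, 1 nM active affinity-purified piRISC carrying one synthetic guide was mixed with 0.1 nM transcribed, DNA-blocked target RNA library in HEPES–potassium acetate buffer at 33 °C for 0–8 or 0–960 min. Uncleaved targets were sequenced and normalised to depth and to weakly complementary targets, three trials were pooled, and k3 was capped at 0.0001 min^-1. The pre-steady-state cleavage rate came from a burst-and-steady-state fit.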

Sequence | pre-steady-state target cleavage rate
GGAGACCUUACUAUACAACCUACAACGUCA | 0.0109 ± 0.0043
GGAGACCUAUGUAUUCAACGUACUACCUCA | 0.00676 ± 0.0018
GGAGACCUAACUAUACAACCUACUACCUGA | 0.108 ± 0.03
GGAGACCUUACUAUACAACCUACUACCAGA | 0.107 ± 0.017
GGAGACCUAUGAUUACAACCUACUACCAUCA | 0.00378 ± 0.0028
GGAGACCUAUCUAUACAGCCUACUACCUCA | 0.0315 ± 0.006
GGAGACCUAUGAAUACAAGCUUCUACCUCA | 0.0038 ± 0.002
GGAGACCUAUCUAUACAAGCUACUACCACA | 0.278 ± 0.019
GGAGACCAUACUAUUCAUCCUACUACCUCA | 0.271 ± 0.019
GGAGACCUUACUAUAGAACCUACUACGUCA | 0.0503 ± 0.012
GGAGACCUAUCUAUUCAACCUACAACCUCA | 0.0889 ± 0.011
GGAGACCUAUGAUUACAACCUACUACCUUA | 0.00425 ± 0.0023
GGAGACCUUACUUUACAACCUACUACCUGA | 0.0835 ± 0.014
GGAGACCUAACUAUACUACCUACUUCCUCA | 0.0587 ± 0.013
GGAGACCUAACUAAACUACCUACUACCUCA | 0.0594 ± 0.017
GGAGACCUAUGAUAUCUACCUACUACCUGA | < 0.0001
